# Data reported in PubChem BioAssay (NCI).
# This is part of a sample that, as a whole, favours compounds with a hit. Of some 79,000 tested, about 15% had one in any assay. A number with no mark means an inactive call. The source made the active and inactive calls. Cut-off read from the data, not from the text of the source: active = growth inhibition above about 70%; inactive = the rest.
# Experiments:
# [1] = NCI Yeast Anticancer Drug Screen. Data for the wt1 strain (AID 149);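 note: 0% = growth of vehicle-treated wt1 cultures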; conditions: S. cerevisiae wt1 strain (SPY 50644) growth inhibition, hits give high values
# Outline: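 Growth inhibition read against vehicle controls after compound exposure of the wt1 yeast strain.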
# [2] = NCI Yeast Anticancer Drug Screen. Data for the rad50EPP+ strain (AID 151);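 note: 0% = growth of vehicle-treated control cultures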; conditions: S. cerevisiae rad50 mutant strain, hits give high values
# Outline: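 In this screen, rad50EPP+ yeast were exposed to compounds. Growth inhibition was scored against vehicle-treated controls.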
# [3] = NCI Yeast Anticancer Drug Screen. Data for the mgt1 strain (AID 153); conditions: S. cerevisiae mgt1 mutant growth inhibition, hits give high values
# Outline: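 mgt1 strain exposed; growth vs vehicle control recorded as inhibition.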
# [4] = NCI Yeast Anticancer Drug Screen. Data for the rad50 strain (AID 155);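 note: 0% = growth of vehicle-only cultures of the same strain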; conditions: S. cerevisiae rad50 strain growth inhibition, hits give high values
# Outline: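 Readout: growth inhibition relative to vehicle-treated cultures. Compound exposure was carried out in a genetically defined yeast strain deficient in DNA damage repair.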
# [5] = NCI Yeast Anticancer Drug Screen. Data for the mec2-1 strain (AID 157); conditions: S. cerevisiae mec2-1 strain, hits give high values
# Outline: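 Vehicle-treated cultures served as reference for growth inhibition of compound-exposed mec2-1 yeast.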
# [6] = NCI Yeast Anticancer Drug Screen. Data for the sgs1 mgt1 strain (AID 161);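 note: 0% = growth of cultures given vehicle only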; conditions: S. cerevisiae sgs1 mgt1 strain, hits give high values
# Outline: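 Read-out: growth inhibition vs vehicle controls. Cells: mutant yeast strain deficient in DNA damage repair.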
# [7] = NCI Yeast Anticancer Drug Screen. Data for the CLN2oe strain (AID 163);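 note: 0% = growth of vehicle-only control cultures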; conditions: S. cerevisiae CLN2oe strain, hits give high values
# Outline: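 Inhibition relative to vehicle-treated yeast is reported. Cells: strain with genetic alteration in cell-cycle control, grown with compound.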
# [8] = NCI Yeast Anticancer Drug Screen. Data for the cln2 rad14 strain (AID 165);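 note: 0% = growth equal to vehicle treated cultures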; conditions: S. cerevisiae cln2 rad14 strain, hits give high values
# Outline: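 Each compound was tested on cln2 rad14 yeast. Inhibition of growth was calculated against vehicle-exposed controls.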
# [9] = NCI Yeast Anticancer Drug Screen. Data for the bub3 strain (AID 167); conditions: S. cerevisiae bub3 mutant strain, hits give high values
# Outline: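 Readout: yeast growth inhibition, expressed relative to vehicle-only wells. The test organism is a mutant strain from a panel with lesions in DNA repair or checkpoint genes.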
# [10] = NCI Yeast Anticancer Drug Screen. Data for the wt2 strain (AID 169);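 note: 0% = growth of vehicle-treated yeast cultures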; conditions: S. cerevisiae wt2 strain growth inhibition, hits give high values
# Outline: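 Inhibition of yeast growth was determined after compound treatment, normalised to controls receiving only vehicle.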
# [11] = NCI Yeast Anticancer Drug Screen. Data for the mlh1 strain (AID 171);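 note: 0% = growth of vehicle-treated control cultures of the same strain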; conditions: S. cerevisiae mlh1 strain growth inhibition, hits give high values
# Outline: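 Vehicle-normalised growth inhibition of a repair- or checkpoint-altered yeast strain following compound treatment.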
# [12] = NCI Yeast Anticancer Drug Screen. Data for the sgs1 strain (AID 173);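 note: 0% = growth of vehicle-only control cultures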; conditions: S. cerevisiae sgs1 mutant, hits give high values
# Outline: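 Screen format: yeast with repair or checkpoint alterations, compound exposure, growth read relative to vehicle.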
# [13] = NCI Yeast Anticancer Drug Screen. Data for the mlh1 rad18 strain (AID 175); conditions: S. cerevisiae mlh1 rad18 strain growth inhibition, hits give high values
# Outline: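 Vehicle-treated cultures served as the reference for growth inhibition in a yeast strain carrying DNA damage repair alterations exposed to each compound.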
# [14] = NCI Yeast Anticancer Drug Screen. Data for the rad18 strain (AID 177); conditions: S. cerevisiae rad18 mutant growth inhibition, hits give high values
# Outline: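 Test articles were incubated with altered yeast defective in DNA damage repair. Results are given as inhibition of growth versus vehicle.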
# [15] = at 5.0 µM (retest, dose inferred, filed as 0.5)
# [16] = at 50.0 µM (retest, dose inferred, filed as 5.0)
compound,measurement,setting,value
O=S(=O)(O)CC[S][Sn]([S]CCS(=O)(=O)O)([c]1ccccc1)[c]1ccccc1,growth inhibition,[1]; at 1.2 µM,-25%
same,growth inhibition,[1]; at 3.7 µM,12%
same,growth inhibition,[1]; at 11.0 µM,80% (active)
same,growth inhibition,[1]; at 33.0 µM,95% (active)
same,growth inhibition,[1]; at 100.0 µM,98% (active)
same,growth inhibition,[2]; at 1.2 µM,-20%
same,growth inhibition,[2]; at 3.7 µM,-17%
same,growth inhibition,[2]; at 11.0 µM,-11%
same,growth inhibition,[2]; at 33.0 µM,-7%
same,growth inhibition,[2]; at 100.0 µM,-22%
same,growth inhibition,[3]; at 1.2 µM,-7%
same,growth inhibition,[3]; at 3.7 µM,45%
same,growth inhibition,[3]; at 11.0 µM,92% (active)
same,growth inhibition,[3]; at 33.0 µM,97% (active)
same,growth inhibition,[3]; at 100.0 µM,98% (active)
same,growth inhibition,[4]; at 1.2 µM,-28%
same,growth inhibition,[4]; at 3.7 µM,18%
same,growth inhibition,[4]; [15],22%
same,growth inhibition,[4]; at 11.0 µM,90% (active)
same,growth inhibition,[4]; at 33.0 µM,97% (active)
same,growth inhibition,[4]; [16],97% (active)
same,growth inhibition,[4]; at 50.0 µM,88.5% (active)
same,growth inhibition,[4]; at 100.0 µM,97% (active)
same,growth inhibition,[5]; at 1.2 µM,-21%
same,growth inhibition,[5]; at 3.7 µM,11%
same,growth inhibition,[5]; [15],20%
same,growth inhibition,[5]; at 11.0 µM,81% (active)
same,growth inhibition,[5]; at 33.0 µM,97% (active)
same,growth inhibition,[5]; [16],99% (active)
same,growth inhibition,[5]; at 50.0 µM,89.8% (active)
same,growth inhibition,[5]; at 100.0 µM,98% (active)
same,growth inhibition,[6]; [15],3%
same,growth inhibition,[6]; [16],95% (active)
same,growth inhibition,[6]; at 50.0 µM,91% (active)
same,growth inhibition,[7]; at 1.2 µM,20%
same,growth inhibition,[7]; at 3.7 µM,20%
same,growth inhibition,[7]; at 11.0 µM,72% (active)
same,growth inhibition,[7]; at 33.0 µM,96% (active)
same,growth inhibition,[7]; at 100.0 µM,98% (active)
same,growth inhibition,[8]; [15],6%
same,growth inhibition,[8]; [16],91% (active)
same,growth inhibition,[8]; at 50.0 µM,88.5% (active)
same,growth inhibition,[9]; at 1.2 µM,-31%
same,growth inhibition,[9]; at 3.7 µM,30%
same,growth inhibition,[9]; [15],46%
same,growth inhibition,[9]; at 11.0 µM,87% (active)
same,growth inhibition,[9]; at 33.0 µM,96% (active)
same,growth inhibition,[9]; [16],96% (active)
same,growth inhibition,[9]; at 50.0 µM,87.8% (active)
same,growth inhibition,[9]; at 100.0 µM,97% (active)
same,growth inhibition,[10]; at 1.2 µM,-34%
same,growth inhibition,[10]; at 3.7 µM,8%
same,growth inhibition,[10]; at 11.0 µM,89% (active)
same,growth inhibition,[10]; at 33.0 µM,98% (active)
same,growth inhibition,[10]; at 100.0 µM,97% (active)
same,growth inhibition,[11]; at 1.2 µM,-35%
same,growth inhibition,[11]; at 3.7 µM,11%
same,growth inhibition,[11]; at 11.0 µM,89% (active)
same,growth inhibition,[11]; at 33.0 µM,95% (active)
same,growth inhibition,[11]; at 100.0 µM,96% (active)
same,growth inhibition,[12]; at 1.2 µM,-12%
same,growth inhibition,[12]; at 3.7 µM,32%
same,growth inhibition,[12]; at 11.0 µM,88% (active)
same,growth inhibition,[12]; at 33.0 µM,96% (active)
same,growth inhibition,[12]; at 100.0 µM,97% (active)
same,growth inhibition,[13]; [15],43%
same,growth inhibition,[13]; [16],99% (active)
same,growth inhibition,[13]; at 50.0 µM,91.5% (active)
same,growth inhibition,[14]; at 1.2 µM,-2%
same,growth inhibition,[14]; at 3.7 µM,43%
same,growth inhibition,[14]; at 11.0 µM,92% (active)
same,growth inhibition,[14]; at 33.0 µM,96% (active)
same,growth inhibition,[14]; at 100.0 µM,98% (active)
